Measured values: the supplement of paper PMC8728848
This is one part of a sample in which the strongest signals are shown more often than they occur.

Tests used:
Experiment in all cases: glycan array binding signal (z-score within array); higher = stronger binding
Conditions in all cases: glycan notation: IUPAC condensed, linker removed; mutation: D21K
[1] = molecular target: Fuc(a1-2)Gal(b1-3)GalNAc(a1-3)[Fuc(a1-2)]Gal(b1-4)GlcNAc
In short: (§1)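 Glycan array data came from 3228 arrays in the Consortium for Functional Glycomics database, and only arrays with an available protein sequence were kept. Glycan names were put into IUPAC-condensed notation, and columns mapping to the same glycan were averaged. The binding signal is a within-array Z-score, averaged across arrays of one protein sequence run at different concentrations or buffers and across linkers. A negative Z-score can be read as non-binding.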

[2] = molecular target: Fuc(a1-2)Gal(b1-4)[Fuc(a1-3)]GlcNAc
In short: as §1

[3] = molecular target: Fuc(a1-2)[Gal(a1-3)]Gal(b1-4)GlcNAc
In short: as §1

[4] = molecular target: Fuc(a1-2)[Gal(a1-3)]Gal(b1-4)GlcNAc(b1-3)GalNAc
In short: as §1

[5] = molecular target: Fuc(a1-2)[Gal(a1-3)]Gal(b1-4)GlcNAc(b1-3)[Fuc(a1-2)[Gal(a1-3)]Gal(b1-4)GlcNAc(b1-6)]GalNAc
In short: as §1

[6] = molecular target: Fuc(a1-2)[Gal(a1-3)]Gal(b1-4)GlcNAc(b1-6)GalNAc
In short: as §1

[7] = molecular target: Fuc(a1-2)[Gal(a1-3)]Gal(b1-4)[Fuc(a1-3)]GlcNAc
In short: as §1

[8] = molecular target: Fuc(a1-2)[GalNAc(a1-3)]Gal(b1-4)GlcNAc(b1-2)Man(a1-3)[Fuc(a1-2)[GalNAc(a1-3)]Gal(b1-4)GlcNAc(b1-2)Man(a1-6)]Man(b1-4)GlcNAc(b1-4)GlcNAc
In short: as §1

[9] = molecular target: Fuc(a1-2)[GalNAc(a1-3)]Gal(b1-4)GlcNAc(b1-3)[Fuc(a1-2)[GalNAc(a1-3)]Gal(b1-4)GlcNAc(b1-6)]GalNAc
In short: as §1

[10] = molecular target: Gal(a1-3)Gal(b1-4)GlcNAc(b1-2)Man
In short: as §1

[11] = molecular target: Gal(a1-4)GlcNAc
In short: as §1

[12] = molecular target: Gal(a1-6)Glc
In short: as §1

[13] = molecular target: Gal(b1-3)GalNAc(b1-3)Gal(a1-4)Gal(b1-4)Glc
In short: as §1

[14] = molecular target: Gal(b1-3)GalNAc(b1-4)[Neu5Ac(a2-3)]Gal(b1-4)Glc
In short: as §1

[15] = molecular target: Gal(b1-3)GlcNAc(b1-2)Man(a1-3)[GlcNAc(b1-4)][Gal(b1-3)GlcNAc(b1-2)Man(a1-6)]Man(b1-4)GlcNAc(b1-4)GlcNAc
In short: as §1

[16] = molecular target: Gal(b1-3)GlcNAc(b1-3)Gal(b1-4)Glc
In short: as §1

[17] = molecular target: Gal(b1-3)GlcNAc(b1-3)Gal(b1-4)GlcNAc(b1-3)Gal(b1-4)GlcNAc(b1-2)[Gal(b1-3)GlcNAc(b1-3)Gal(b1-4)GlcNAc(b1-3)Gal(b1-4)GlcNAc(b1-6)]Man(a1-6)[Gal(b1-3)GlcNAc(b1-3)Gal(b1-4)GlcNAc(b1-3)Gal(b1-4)GlcNAc(b1-2)Man(a1-3)]Man(b1-4)GlcNAc(b1-4)[Fuc(a1-6)]GlcNAc
In short: as §1

[18] = molecular target: Gal(b1-3)GlcNAc6S
In short: as §1

[19] = molecular target: Gal(b1-3)[Fuc(a1-4)]GlcNAc(b1-2)Man(a1-3)[Gal(b1-3)[Fuc(a1-4)]GlcNAc(b1-2)Man(a1-6)]Man(b1-4)GlcNAc(b1-4)[Fuc(a1-6)]GlcNAc
In short: as §1

[20] = molecular target: Gal(b1-3)[GlcNAc(b1-6)]GalNAc
In short: as §1

[21] = molecular target: Gal(b1-4)GlcNAc(b1-3)Gal(b1-4)GlcNAc(b1-2)Man(a1-3)[Gal(b1-4)GlcNAc(b1-3)Gal(b1-4)GlcNAc(b1-2)Man(a1-6)]Man(b1-4)GlcNAc(b1-4)[Fuc(a1-6)]GlcNAc
In short: as §1

[22] = molecular target: Gal(b1-4)GlcNAc(b1-3)Gal(b1-4)GlcNAc(b1-3)Gal(b1-4)GlcNAc(b1-3)Gal(b1-4)GlcNAc(b1-2)[Gal(b1-4)GlcNAc(b1-3)Gal(b1-4)GlcNAc(b1-3)Gal(b1-4)GlcNAc(b1-3)Gal(b1-4)GlcNAc(b1-6)]Man(a1-6)[Gal(b1-4)GlcNAc(b1-3)Gal(b1-4)GlcNAc(b1-3)Gal(b1-4)GlcNAc(b1-3)Gal(b1-4)GlcNAc(b1-2)Man(a1-3)]Man(b1-4)GlcNAc(b1-4)[Fuc(a1-6)]GlcNAc
In short: as §1

[23] = molecular target: Gal(b1-4)GlcNAc(b1-3)Gal(b1-4)GlcNAc(b1-3)GalNAc
In short: as §1

[24] = molecular target: Gal(b1-4)GlcNAc(b1-3)Gal(b1-4)GlcNAc(b1-6)[Gal(b1-3)]GalNAc
In short: as §1

[25] = molecular target: Gal(b1-4)GlcNAc(b1-3)Gal(b1-4)[Fuc(a1-3)]GlcNAc(b1-3)Gal(b1-4)[Fuc(a1-3)]GlcNAc
In short: as §1

[26] = molecular target: Gal3S6S(b1-4)GlcNAc
In short: as §1

[27] = molecular target: Gal6S(b1-3)GlcNAc6S
In short: as §1

## KILRGVCKKIMRTFLRRISKKILTGKK [C7A (Sus scrofa)]
[1]
  glycan array binding signal (z-score): -0.784
[2]
  glycan array binding signal (z-score): -1.12
[3]
  glycan array binding signal (z-score): 0.504
[4]
  glycan array binding signal (z-score): -1.37
[5]
  glycan array binding signal (z-score): -0.287
[6]
  glycan array binding signal (z-score): 0.121
[7]
  glycan array binding signal (z-score): 1.3
[8]
  glycan array binding signal (z-score): -0.971
[9]
  glycan array binding signal (z-score): 0.698
[10]
  glycan array binding signal (z-score): -0.255
[11]
  glycan array binding signal (z-score): -1.02
[12]
  glycan array binding signal (z-score): -1.76
[13]
  glycan array binding signal (z-score): 2.25
[14]
  glycan array binding signal (z-score): 0.649
[15]
  glycan array binding signal (z-score): 0.213
[16]
  glycan array binding signal (z-score): -0.894
[17]
  glycan array binding signal (z-score): 0.352
[18]
  glycan array binding signal (z-score): 1.73
[19]
  glycan array binding signal (z-score): -1.63
[20]
  glycan array binding signal (z-score): -0.867
[21]
  glycan array binding signal (z-score): 3.05
[22]
  glycan array binding signal (z-score): -0.172
[23]
  glycan array binding signal (z-score): 2.33
[24]
  glycan array binding signal (z-score): 2.48
[25]
  glycan array binding signal (z-score): -0.696
[26]
  glycan array binding signal (z-score): 2.5
[27]
  glycan array binding signal (z-score): 2.66
